Shown are actives, neighbours in structure and some others; about 3.4% of the full set was active somewhere.
RGS12 GoLoco inh – RGS12 GoLoco-Gai1 interaction inhibition; AID 880; Gai1:RGS12 GoLoco peptide FP, rhodamine, 10 min; Potency, µM (doses to about 61.6 µM), for inactives: at the highest dose activity, negative = inhibition, most hits filed as inhibitors; P63096; 0.44% of 230,000 active; active = well fitted inhibition curve with a large enough effect, not every such curve was filed as active; inactive = no such curve, though single readings can be large or run the other way; note: nearly all actives have a fitted effect of over 30% in size
KDM4E inh – blocks human JMJD2E demethylase activity | B2RXH2 | JMJD2E catalytic domain, FDH-coupled NADH fluorescence (FDH is formaldehyde dehydrogenase) | Potency, µM (top dose mostly 57.1 µM), inactives show at the highest dose activity change, negative = inhibition, actives largely listed as inhibitors | 1.6% of 230,000 active | AID 2147; active = well fitted inhibition curve with a large enough effect, not every such curve was filed as active; inconclusive = small, poorly fitted or top-dose-only effect, or another doubt; inactive = no such curve, though single readings can be large or run the other way;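 note: 0% = wells with enzyme and -100% = buffer wells without enzyme; nearly all actives have a fitted effect of over 50% in size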
Target sequence (B2RXH2 1-337 limits assumed): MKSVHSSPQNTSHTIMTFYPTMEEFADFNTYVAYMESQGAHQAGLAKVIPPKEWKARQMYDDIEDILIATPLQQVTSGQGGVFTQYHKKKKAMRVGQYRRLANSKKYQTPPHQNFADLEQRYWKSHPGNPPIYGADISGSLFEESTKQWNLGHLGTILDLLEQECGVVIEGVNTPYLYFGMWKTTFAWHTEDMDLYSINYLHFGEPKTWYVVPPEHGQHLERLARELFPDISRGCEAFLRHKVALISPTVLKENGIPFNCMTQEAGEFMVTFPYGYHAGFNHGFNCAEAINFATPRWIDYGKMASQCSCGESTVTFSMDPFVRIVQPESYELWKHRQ
Tau fluor cs – counter-screen for tau fibril formation inhibitors; 0.93% of 280,000 active; tau K18 P301L Alexa594 fluorescence, heparin fibrillization; Potency, µM (titrated, usually from 57.7 µM), without a hit: at the highest dose activity change, negative = decrease; note: nearly all actives have a fitted effect of over 55% in size
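Human K18 P301L tau (15 uM unlabeled plus 0.24 uM Alexa 594-labeled, final) in 100 mM sodium acetate pH 7 was mixed with compound and 20 uM heparin and incubated 6 hr at 37 C.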
Tau fibril ThT – inhibitors of human tau fibril formation, thioflavin T binding | AID 1460 | 2.1% of 270,000 active | Potency, µM (highest dose often 57.4 µM), without a hit: at the top dose activity, negative = inhibition, most hits filed as inhibitors | recombinant tau K18 P301L (four-repeat tau fragment), heparin-induced fibrillization, ThT fluorescence; note: nearly all actives have a fitted effect of over 55% in size
Target sequence (P10636 561-689 P618L limits assumed): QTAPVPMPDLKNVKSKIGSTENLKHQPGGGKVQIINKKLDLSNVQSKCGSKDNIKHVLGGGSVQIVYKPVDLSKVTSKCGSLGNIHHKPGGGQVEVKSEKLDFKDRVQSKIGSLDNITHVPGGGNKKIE
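Tau K18 P301L fragment (15 uM unlabeled plus 0.24 uM Alexa 594-labeled) in 100 mM sodium acetate pH 7 with compound, fibrillization induced by 20 uM heparin for 6 hr at 37 C. Thioflavin T (30 uM) added, fluorescence read after 1 hr (ex 450, em 510 nm).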
Tau FP inhib – inhibitors of human tau fibril formation; K18 P301L tau heparin fibrillization, Alexa594 FP, 6 h; Potency, µM (top dose mostly 57.7 µM), inactives show top-dose activity, negative = inhibition, hits mostly inhibitors; 0.39% of 280,000 active; AID 1468; note: nearly all actives have a fitted effect of over 55% in size
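Read-out: fluorescence polarization of Alexa 594-labeled tau (0.24 uM), 555 nm excitation, 632 nm emission. Mixtures held 15 uM unlabeled K18 P301L, compound and 20 uM heparin, pH 7 acetate buffer, incubated 6 hr at 37 C.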
* marks the source's active call; other numbers are inactive results; ? = inconclusive; / = not tested or not shown; [ ] = dose if it differs, or a comment. Unless noted, calls come from the whole dose curve; as a rule, active = well fitted curve in the direction sought with a large enough effect; inconclusive = small, poorly fitted or top-dose-only effect, or another doubt; inactive = no such curve, though single readings can be large; an effect the other way counts as inactive or inconclusive. Unless noted, % is set by controls: 0 for no effect and ±100 for the full control effect; potency is the fitted concentration of half-maximal effect.

SMILES	RGS12 GoLoco inh	KDM4E inh	Tau fluor cs	Tau fibril ThT	Tau FP inhib
Cc1cccc(C(=O)Nc2c(C(=O)N3CCN(c4ccc(F)cc4)CC3)oc3ccccc23)c1	/	/	-25%	-9%	1%
COc1ccccc1N1CCN(c2ncnc3c2cnn3-c2cc(Cl)ccc2C)CC1	/	/	-26%	?	12%
Clc1ccc(-c2csc(NNC3=NCCCCC3)n2)cc1	6%	2%	?	32µM*	?
O=[N+]([O-])c1cc(Br)c(O)c(/C=N/Nc2nnnn2-c2cccc3ccccc23)c1	7%	?	?	16µM*	?
CCOc1ccc(-c2cccc(NS(=O)(=O)c3c(C)cc(C)cc3C)c2)nn1	/	/	?	-5%	-10%
COc1cc(NC(=O)CN(C)S(=O)(=O)c2ccc3[nH]c4c(c3c2)CCCC4)cc(OC)c1OC	/	/	?	-7%	14%
COCCn1c(=O)c(-c2cccc(C#N)c2)nc2cnc(N3CCOCC3)nc21	20µM*	/	/	/	/
COc1ccc2c(c1)Cc1sc(NC(=O)c3cccc(F)c3)nc1-2	/	/	?	3.2µM*	-9%
CCc1ccc(NC(=O)CSc2nc3ncccc3[nH]2)cc1	/	/	-10%	-6%	3%
COc1ccc(NC(=S)Nc2ccc3nsnc3c2)cc1	-6%	3%	?	11µM*	-17%
OC1C=C2CCN3Cc4cc5c(cc4C(C1O)C23)OCO5 (centres undefined)	9%	25µM*	-19%	-14%	-9%
COc1ccc(OC)c(CNC(=O)c2ccc(-c3nc(CSc4ccccc4)c(C)o3)cc2)c1	/	/	-26%	-6%	-12%
Oc1ccccc1/C=N/Nc1ccccc1	-2%	-12%	25µM*[quencher]	?	18%
COc1cc(OC)c(C2C=C(c3ccc(C)cc3)Nc3c(C(=O)Nc4ccccc4)cnn32)cc1OC (centres undefined)	/	/	18µM*[quencher]	-13%	9%
CC1=C(C(=O)Nc2ccc(Cl)cc2)C(c2ccc(C(F)(F)F)cc2)n2nnnc2N1 (centres undefined)	/	/	?	-6%	22µM*
Cc1c(NC(=O)Cc2ccc(Cl)cc2)cccc1-c1nc2cccnc2s1	/	/	-10%	?	-10%
OCCNc1c2ccccc2nc2c(F)c(F)c(F)c(F)c12	0%	?	?	?	-19%
CCOc1cc(C2Sc3ccccc3NC3=C2C(=O)c2ccccc23)ccc1O (centres undefined)	/	/	10µM*[quencher]	10µM*	?
CCc1ccc(-n2c(=O)c3sc4ccccc4c3n(CC(=O)N3CCCC3)c2=O)cc1	/	/	-11%	-9%	-4%
Cc1nc2c(c(C)nn2C(C)(C)C)c(C)c1CCC(=O)Nc1ccc(F)cc1	/	/	-4%	5%	-15%
N#C/C(=C(/O)c1cc2ccccc2o1)c1nc2ccccc2s1	10%	3%	?	6.3µM*	?
CN(C)c1ccc(/C=N/NC(=O)c2ccc3nc[nH]c3c2)cc1	11%	?	?	4.5µM*	-12%
CCn1c2ccccc2c2cc(NC(=O)c3ccco3)ccc21	-1%	4%	25µM*[quencher]	?	17%
CCOC(=O)c1c(S(=O)(=O)N2CCC(C(=O)N3CCN(c4cccc(C)c4C)CC3)CC2)c(C)n(C)c1C	/	/	7%	-6%	3%
COC(=O)c1cc(S(=O)(=O)N2CCN(c3ccc(OC)cc3)CC2)c[nH]1	/	/	-14%	-6%	1%
Cn1c(=O)c(NCCc2ccccc2)c2c3c(cccc31)C(=O)c1ccccc1-2	4.5µM*	-7%	-27%	-15%	-3%
CCOC(=O)c1cnc2ccc(C(=O)OC)cc2c1Nc1ccc(N2CCOCC2)cc1	/	/	?	14µM*	-1%
COc1cccc(OCCNc2cc(N3CCOCC3)ccc2[N+](=O)[O-])c1	7%	2%	?	11µM*	4%

High-throughput results (PubChem)
